# Assay outcomes: PubChem BioAssay, National Center for Advancing Translational Sciences (NCATS)
# Hits are enriched below; roughly 1.1% of the tested compounds scored in any of these assays.
# p53 reactivation: mutant p53 re-activation in reporter cells; H1299 p53-A138V BP100-luciferase reporter, luminescence, 24 h; Potency, µM (titrated, usually from 92.2 µM), inactives show at the highest dose activity change, positive = activation, most hits filed as activators; 320,000 compounds, 0.063% hits; also: potency is read from the fitted curve at half-maximal effect; % of control where 0% means no effect; nearly all actives have a fitted effect of over 45% in size
#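 H1299 (p53-null), stable ts p53-A138V + BP100-Luc; 1000 cells/well, Opti-MEM/10% FBS; cpd 4 pt, 1:5; 24 h, 37 deg C, 5% CO2; detection reagent 10 min RT; luminescence.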
# RXFP1 antagonist: RXFP1 (human) relaxin receptor antagonism; activity change, negative = inhibition, % at 57.5 µM; AID 1259400; 350,000 compounds, 0.59% hits; HEK293-RXFP1, relaxin-stimulated cAMP HTRF, 30 min; active compounds read low;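 active = activity change of -60% or lower, but not beyond a set lower limit; inconclusive = change between -60% and -40%, or beyond the set limit; inactive = change above -40%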; also: % is scaled to controls: 0 for no effect and ±100 for the full control effect
# RXFP1 agonist: activates the human relaxin receptor RXFP1; Potency, µM (titrated, usually from 57.5 µM), without a hit: at the highest dose activation, usual class: activators; Q9HBX9; HEK293T-RXFP1 cAMP TR-FRET, 30 min; response scale: percent of porcine relaxin response, buffer zero; 370,000 compounds, 0.3% hits; AID 2676; also: potency is read from the fitted curve at half-maximal effect; % is scaled to controls: 0 for no effect and ±100 for the full control effect; nearly all actives have a fitted effect of over 60% in size
#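 HEK293T cells stably expressing RXFP1 were pretreated with the PDE4 inhibitor Ro 20174, exposed to compounds for 30 min at 37C, lysed, and cAMP was read by TR-FRET. Data normalized to buffer (basal) and 29 nM porcine relaxin (100%).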
# gsp ag: activates gsp, the McCune-Albright syndrome mutation | gsp mutant cells, cAMP HTRF, 30 min | AID 624287 | Potency, µM (titrated, usually from 76.9 µM), for the others: at the highest dose activation (cAMP increase), usual class: activators | 340,000 compounds, 0.13% hits; active = well fitted activation curve with a large enough effect; inconclusive = small, poorly fitted or top-dose-only effect, or another doubt; inactive = no such curve, though single readings can be large or run the other way; cell line not stated here;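 also: phosphodiesterase inhibitor Ro 20-1724 added with compounds to block cAMP breakdown; potency is read from the fitted curve at half-maximal effect; nearly all actives have a fitted effect of over 60% in size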
#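 Cells in DMEM/10% FBS with G418 were pretreated with compounds in DMSO plus […] (300 uM stock) for 30 min at 37C. cAMP was measured by HTRF (cAMP-d2 plus anti-cAMP antibody-K) after 30 min at room temperature.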
# Tb PFK inh: blocks T. brucei phosphofructokinase | T. brucei PFK, ADP-Glo luminescence | Potency, µM (highest dose often 57.5 µM), inactives show at the top dose activity, negative = inhibition, usual class: inhibitors | 330,000 compounds, 0.17% hits | AID 485367;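 also: potency is read from the fitted curve at half-maximal effect; 0% = uninhibited 1x PFK enzyme wells and -100% = no-enzyme wells; nearly all actives have a fitted effect of over 60% in size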
# Target sequence (O15648 whole entry, looked up): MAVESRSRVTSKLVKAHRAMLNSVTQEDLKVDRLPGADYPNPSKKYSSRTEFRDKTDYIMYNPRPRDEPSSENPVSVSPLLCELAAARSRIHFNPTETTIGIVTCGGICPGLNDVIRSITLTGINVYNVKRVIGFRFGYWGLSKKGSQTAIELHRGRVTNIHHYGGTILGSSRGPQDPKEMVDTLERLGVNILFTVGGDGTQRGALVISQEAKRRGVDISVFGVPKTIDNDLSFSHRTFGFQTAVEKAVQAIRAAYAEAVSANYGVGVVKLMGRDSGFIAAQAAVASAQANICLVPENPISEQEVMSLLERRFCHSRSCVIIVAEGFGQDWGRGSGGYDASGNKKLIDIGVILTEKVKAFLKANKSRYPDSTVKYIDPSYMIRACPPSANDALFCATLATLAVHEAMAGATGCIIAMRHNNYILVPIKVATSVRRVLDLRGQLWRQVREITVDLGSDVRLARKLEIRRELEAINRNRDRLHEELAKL
#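 Activity is normalized to no-enzyme wells (full inhibition) and 1.25 nM enzyme wells (no inhibition). Reaction: 0.5 mM F6P, 0.1 mM ATP, 45 min RT, ADP-Glo luminescence; concentration-response curves fitted and classed by quality.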
# gsp antagonist: antagonizes gsp, the McCune-Albright syndrome mutation | gsp-mutant cells, cAMP HTRF, 30 min | Potency, µM (titrated, usually from 76.9 µM), without a hit: at the highest dose activity change, negative = inhibition, most hits filed as inhibitors | 340,000 compounds, 0.4% hits | AID 624288; calls by dose curve; cell line not stated here;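 also: intracellular cAMP measured with PDE inhibitor Ro 20-1724 present during compound exposure; potency is read from the fitted curve at half-maximal effect; % is scaled to controls: 0 for no effect and ±100 for the full control effect; nearly all actives have a fitted effect of over 65% in size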
#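 Measurement of cellular cAMP by homogeneous time-resolved fluorescence following a 30 min compound exposure at 37C. The PDE inhibitor […] was present throughout; the assay buffer was DPBS with 0.05% BSA and 0.005% Tween 20.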
# Numbers without * were called inactive; ? = inconclusive; / = no result shown; ! = not confirmed by another sample; [ ] = remark or other dose. Unless noted, calls follow the shape of the dose curve; as a rule, active = well fitted curve in the direction sought with a large enough effect; inconclusive = small, poorly fitted or top-dose-only effect, or another doubt; inactive = no such curve, though single readings can be large; an effect the other way counts as inactive or inconclusive.
SMILES,p53 reactivation,RXFP1 antagonist,RXFP1 agonist,gsp ag,Tb PFK inh,gsp antagonist
CCOc1cccc(/C=C/c2ccc3cccc(O)c3n2)c1OC,12.6µM*,-6.3,-2.8%,-1.0%[15.4 µM],0.4%,?
CC(C)(C)OC(=O)NCc1nc(N)n[nH]1,-0.2%,-28.0,2.0%,-7.5%,6.2%,6.1%
CN(C(=O)CCN1C(=O)/C(=C/c2ccc(F)cc2)SC1=S)C1CCS(=O)(=O)C1 (stereo unspecified),/,-1.3,/,-2.8%,/,/
Cc1nn(C)c(C)c1NC(=O)COc1ccccc1C#N,4.4%,3.1,/,11.0%,6.0%,3.4%
c1ccc(CC(Nc2ccccn2)c2ccccc2)cc1 (stereo unspecified),7.6%,-60.2*,0.0%,-4.1%[15.4 µM],-1.5%,-2.4%
O=C(N/N=C1\CCCc2ccccc21)c1ccc([N+](=O)[O-])cc1,16.3%,6.7,0.9%,-30.1%,0.4%,2.4%
Cc1nc2c(C(=O)NCc3ccccc3)c[nH]n2c(=O)c1Cc1ccccc1Cl,/,-60.4*,0.9%,/,/,/
Cc1ccc(F)cc1NC(=O)N1CCN(c2ccnc3cc(Cl)ccc23)CC1,-10.4%,-10.5,0.1%,-0.8%,-6.9%,35.5µM*
Cc1cccn2c(=O)c(/C=C3\SC(=S)NC3=O)c(NCCCN3CCOCC3)nc12,0.6%,8.8,5.01µM*,10µM*,9.9%,16.0%
COc1ccc(-c2nc3nc(C)cc(Nc4cccc(C(F)(F)F)c4)n3n2)cc1,/,-2.2,31.6µM*,/,0.6%,/
Cn1cc(C(=O)Nc2ccc(F)c(Cl)c2)cn1,11.0%,-3.1,0.9%,6.3%,-11.2%,11.2%
CCOC(=O)C1CCN(C(=O)c2sc3ncn(CC(=O)N4CCCCC4)c(=O)c3c2C)CC1,/,2.2,/,15.8µM*,/,/
O=C(CS(=O)(=O)c1nc(-c2ccc(Cl)cc2)cn1-c1ccccc1)Nc1ccc(F)cc1F,/,-63.9*,-3.1%,/,/,/
O=C(/C=C/c1ccc(Cl)c([N+](=O)[O-])c1)Nc1ccc(NC(=O)c2ccco2)cc1,6.3%,-26.5,3.7%,-0.2%[15.4 µM],-7.4%,-16.2%
O=C(COc1ccc2ccccc2c1)NNC(=O)Cc1cccc2ccccc12,-0.4%,-15.3,4.2%,0.0%,-7.3%,-3.6%
S=c1nc[nH]c2c1[nH]c1ccccc12,1.8%,18.6,7.08µM*,12.6µM*,-23.9%,55.0%
CC(C)N(Cc1ccccc1)C(=O)c1cc2ccc3cccnc3c2[nH]1,/,-101.5*,-0.3%,/,/,/
N#C/C(=C\c1cccnc1)C(=O)Nc1cccc2ccccc12,-18.1%,-67.2*,-0.8%,?,7.6%,10.1%
Cc1cc(OCC(=O)N(Cc2ccc(N(C)C)cc2)C2CCS(=O)(=O)C2)cc(C)c1Cl (stereo unspecified),/,-24.3,2.2%,/,/,/
COc1ccc(C2CCCN2C(=S)Nc2cccc(Cl)c2C)cc1OC (stereo unspecified),-1.0%,?,2.0%,?,-1.9%,?
O=c1oc2ccccc2nc1/C=C(\O)c1ccccc1,?,6.0,0.0%,?,0.3%,-2.7%
CCOC(=O)/C(C#N)=C/c1c(N2CCN(c3ccccc3)CC2)nc2c(C)cccn2c1=O,2.4%,3.6,5.1%,-11.4%,-3.6%,-26.8%
COc1ccc(NC(=O)c2nc(S(=O)(=O)Cc3ccc(C)cc3)ncc2Cl)cc1,/,-117.7*,2.9%,/,/,/
COc1ccccc1OCc1nc(-c2ccc([N+](=O)[O-])cc2)no1,?,-10.4,-1.2%,6.4%,-2.0%,-3.8%
CC(C)[C@H](NC(=O)c1ccccc1)C(=O)OCC(=O)/C=C1/N(C)c2ccccc2C1(C)C,2.1%,-21.1,-0.4%,-16.0%,6.7%,35.5µM*
SMILES,p53 reactivation,RXFP1 antagonist,RXFP1 agonist,gsp ag,Tb PFK inh,gsp antagonist
CC1CCCCN1S(=O)(=O)c1ccc(NC(=O)c2cccs2)cc1 (stereo unspecified),-0.9%,-12.3,-4.4%,-21.4%,0.5%,-6.5%
Nc1cc(=O)[nH]c(SC/C=C/c2ccccc2)n1,3.2%,-0.7,0.3%,-21.4%,-6.2%,-7.3%
O=C(Nc1ccccc1O)c1ccccc1O,12.9%,8.0,-2.1%,11.4%,0.6%,25.1µM*
CCOC(=O)c1c(CN(C)C)n(C)c2c(O)c(N=NC(N)=O)c3ccc(Br)cc3c12,-2.6%,9.1,3.4%,19.6%,-0.6%,4.9%
CCn1c2ccccc2c2cc(/C=N/NC(=O)c3ccc(O)cc3)ccc21,-9.4%,-23.1,-0.3%,-21.3%[15.4 µM],-2.0%,28.2µM*
O=C(COC(=O)COc1ccc(Cl)cc1)NCCNC(=O)COC(=O)COc1ccc(Cl)cc1,-4.4%,-72.5*,0.3%,-1.7%[15.4 µM],-3.1%,-2.6%
CCCN1C(=O)/C(=C/c2c(NCCCOCC)nc3c(C)cccn3c2=O)SC1=S,?,4.6,1.0%,-2.0%,-0.7%,3.0%
C(=N\NC1=Nc2cccc3cccc1c23)/c1ccccc1,50.1µM*,-6.3,0.9%,-2.5%[15.4 µM],-3.6%,-21.2%
Cc1cc(C(F)(F)F)c(C#N)c(SCC(=O)NC(C)(C)C)n1,-1.9%,-8.7,1.2%,6.1%,-8.0%,-24.1%
CCN(C(=O)CCN1C(=O)/C(=C/c2ccccc2)SC1=S)C1CCS(=O)(=O)C1 (stereo unspecified),?,-0.4,-1.8%,?,4.9%,28.2µM*
Cc1c(NC(=O)c2cnn3c2NC(c2ccc(Br)cc2)CC3C(F)(F)F)c(=O)n(-c2ccccc2)n1C (stereo unspecified),23.8%,-18.3,-0.9%,-9.7%,-1.4%,17.8%
O=C(Nc1ccc2c(c1)OCO2)c1cccc(Cl)c1,?,-4.7,-0.2%,1.0%,2.9%,-17.5%
O=C1CC(Sc2nnc(-c3ccccc3O)o2)C(=O)N1c1ccccc1 (stereo unspecified),-16.7%,10.6,11.8%,-1.4%,0.5%,-10.0%
C=CC(=O)N1C/C(=C/c2ccccc2)C(=O)/C(=C\c2ccccc2)C1,/,-115.6*,/,-0.1%,/,-17.3%
CCOC(=O)c1nnn2c1nc(SCC(C)=O)c1ccccc12,-1.5%,22.3,15.8µM*,26.0%[15.4 µM],0.5%,18.2%
Cc1ccc(OCc2cc(C(=O)N(C)CCc3nc4ccccc4[nH]3)no2)cc1C,18.1%,-3.1,-0.5%,1.5%,-3.4%,35.5µM*
c1ccc(CC(Cc2ccccc2)c2ccccn2)cc1,/,-13.2,/,-114.9%,/,-4.6%
O=C(COc1ccc2ccccc2c1)NNC(=O)Cc1ccccc1,-6.3%,-120.0*,12.7%,-4.9%,2.4%,-23.7%
COc1ccc(-c2nc(SCC(=O)Nc3cccc(S(N)(=O)=O)c3)n[nH]2)cc1,17.2%,2.8,-0.3%,18.1%[15.4 µM],0.3%,1.0%
COC(=O)/C(=C\C(=O)c1ccccc1)Nc1cccc(C(F)(F)F)c1,28.2µM*,-11.6,1.2%,-11.1%,-0.4%,-12.5%
CCc1ccc(NC(=O)C2CCCCC2C(=O)O)cc1 (stereo unspecified),1.6%,11.5,0.6%,-24.7%,-1.6%,-4.8%
